Results as given in PubChem BioAssay AID1159580 (chemical genetic matrix, 2015).
Screen size: about 5,500 compounds; about 2,000 (36%) were called active. Not shown: some 18% with an inconclusive outcome. No stated cut-off is given here; in the data, active means normalized growth mostly below about 0.91 (no sharp cut-off); inconclusive means no clear call, values can overlap the other calls; inactive means mostly above about 0.92. The list shows a part of the results.

Assay: chemical genetic growth profiling, strain panel (AID 1159580);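 further: tested at 20 µM; growth read once vehicle control cultures reached saturation at 30 °C; 1 = growth at the plate median or of vehicle wells; lower values mean less growth of the strain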
Conditions: growth OD

Measured: normalized growth

C=CCCCCCCCCCCCC(O)CC(O)COC(C)=O (stereo not given) (tested in a mixture with another compound)
active: S. cerevisiae deletion strains, locus YBR009C, strain hhf1, hits give low values 0.798 | S. cerevisiae deletion strains, locus YBR021W, strain FUR4, hits give low values 0.78 | S. cerevisiae deletion strains, locus YBR023C, strain chs3, hits give low values 0.891 | S. cerevisiae deletion strains, locus YCL011C, strain gbp2, hits give low values 0.866 | S. cerevisiae deletion strains, locus YCL016C, strain dcc1, hits give low values 0.907 | S. cerevisiae deletion strains, locus YDL074C, strain BRE1, hits give low values 0.723 | S. cerevisiae deletion strains, locus YDL192W, strain arf1, hits give low values 0.875 | S. cerevisiae deletion strains, locus YDR101C, strain arx1, hits give low values 0.886 | S. cerevisiae deletion strains, locus YDR318W, strain mcm21, hits give low values 0.911 | S. cerevisiae deletion strains, locus YDR392W, strain spt3, hits give low values 0.329 | S. cerevisiae deletion strains, locus YDR502C, strain sam2, hits give low values 0.912 | S. cerevisiae deletion strains, locus YER155C, strain BEM2, hits give low values 0.646 | S. cerevisiae deletion strains, locus YGL086W, strain mad1, hits give low values 0.835 | S. cerevisiae deletion strains, locus YGL253W, strain hxk2, hits give low values 0.847 | S. cerevisiae deletion strains, locus YHR013C, strain ard1, hits give low values 1.16 [resistant] | S. cerevisiae deletion strains, locus YHR129C, strain ARP1, hits give low values 0.914 | S. cerevisiae deletion strains, locus YHR142W, strain chs7, hits give low values 0.714 | S. cerevisiae deletion strains, locus YIL125W, strain kgd1, hits give low values 0.908 | S. cerevisiae deletion strains, locus YJL095W, strain BCK1 (second series), hits give low values 0.905 | S. cerevisiae deletion strains, locus YJL129C, strain trk1, hits give low values 0.802 | S. cerevisiae deletion strains, locus YJL164C, strain tpk1, hits give low values 0.832 | S. cerevisiae deletion strains, locus YJL166W, strain qcr8, hits give low values 0.836 | S. cerevisiae deletion strains, locus YKL009W, strain mrt4, hits give low values 0.864 | S. cerevisiae deletion strains, locus YKR001C, strain vps1, hits give low values 0.817 | S. cerevisiae deletion strains, locus YLR027C, strain aat2, hits give low values 0.921 | S. cerevisiae deletion strains, locus YLR221C, strain rsa3, hits give low values 0.806 | S. cerevisiae deletion strains, locus YLR258W, strain gsy2, hits give low values 0.906 | S. cerevisiae deletion strains, locus YLR262C, strain YPT6 (second series), hits give low values 0.823 | S. cerevisiae deletion strains, locus YLR320W, strain mms22, hits give low values 0.823 | S. cerevisiae deletion strains, locus YLR371W, strain rom2, hits give low values 0.874 | S. cerevisiae deletion strains, locus YLR418C, strain cdc73, hits give low values 0.684 | S. cerevisiae deletion strains, locus YML032C, strain rad52, hits give low values 0.88 | S. cerevisiae deletion strains, locus YML120C, strain ndi1, hits give low values 0.899 | S. cerevisiae deletion strains, locus YMR205C, strain PFK2, hits give low values 0.826 | S. cerevisiae deletion strains, locus YNL071W, strain lat1, hits give low values 0.762 | S. cerevisiae deletion strains, locus YNL233W, strain BNI4, hits give low values 0.845 | S. cerevisiae deletion strains, locus YNL298W, strain CLA4, hits give low values 0.824 | S. cerevisiae deletion strains, locus YNL307C, strain MCK1, hits give low values 0.56 | S. cerevisiae deletion strains, locus YNR052C, strain pop2, hits give low values 0.898 | S. cerevisiae deletion strains, locus YOL147C, strain pex11, hits give low values 0.917 | S. cerevisiae deletion strains, locus YOR061W, strain CKA2, hits give low values 0.672 | S. cerevisiae deletion strains, locus YOR083W, strain WHI5, hits give low values 0.873 | S. cerevisiae deletion strains, locus YOR184W, strain ser1, hits give low values 0.446 | S. cerevisiae deletion strains, locus YOR270C, strain vph1, hits give low values 0.699 | S. cerevisiae deletion strains, locus YPL051W, strain arl3, hits give low values 0.88 | S. cerevisiae deletion strains, locus YPL078C, strain atp4, hits give low values 0.882 | S. cerevisiae deletion strains, locus YPR163C, strain tif3, hits give low values 0.898 | S. cerevisiae deletion strains, locus YPR167C, strain met16, hits give low values 0.905 | S. cerevisiae deletion strains, strain wtn01, hits give low values 0.866 | S. cerevisiae strains, strain wild type, hits give low values 0.796
inactive: S. cerevisiae deletion strains, locus YAL013W, strain DEP1, hits give low values 0.943 | S. cerevisiae deletion strains, locus YAL021C, strain ccr4, hits give low values 1.01 | S. cerevisiae deletion strains, locus YAL026C, strain drs2, hits give low values 0.937 | S. cerevisiae deletion strains, locus YAL030W, strain snc1, hits give low values 0.963 | S. cerevisiae deletion strains, locus YBL061C, strain skt5, hits give low values 0.95 | S. cerevisiae deletion strains, locus YBR171W, strain sec66, hits give low values 0.946 | S. cerevisiae deletion strains, locus YBR229C, strain ROT2, hits give low values 1 | S. cerevisiae deletion strains, locus YBR231C, strain swc5, hits give low values 0.971 | S. cerevisiae deletion strains, locus YBR279W, strain paf1, hits give low values 0.949 | S. cerevisiae deletion strains, locus YCL029C, strain bik1, hits give low values 0.951 | S. cerevisiae deletion strains, locus YCL061C, strain MRC1, hits give low values 0.936 | S. cerevisiae deletion strains, locus YCL069W, strain vba3, hits give low values 0.963 | S. cerevisiae deletion strains, locus YCR088W, strain abp1, hits give low values 0.978 | S. cerevisiae deletion strains, locus YDL005C, strain med2, hits give low values 0.955 | S. cerevisiae deletion strains, locus YDL035C, strain GPR1, hits give low values 0.907 | S. cerevisiae deletion strains, locus YDL040C, strain nat1, hits give low values 0.967 | S. cerevisiae deletion strains, locus YDL101C, strain DUN1, hits give low values 0.983 | S. cerevisiae deletion strains, locus YDL134C, strain PPH21, hits give low values 0.892 | S. cerevisiae deletion strains, locus YDL185W, strain tfp1, hits give low values 1.01 | S. cerevisiae deletion strains, locus YDR001C, strain nth1, hits give low values 0.967 | S. cerevisiae deletion strains, locus YDR069C, strain doa4, hits give low values 1.02 | S. cerevisiae deletion strains, locus YDR137W, strain rgp1, hits give low values 0.882 | S. cerevisiae deletion strains, locus YDR150W, strain NUM1, hits give low values 1.02 | S. cerevisiae deletion strains, locus YDR159W, strain sac3, hits give low values 0.947 | S. cerevisiae deletion strains, locus YDR162C, strain NBP2, hits give low values 0.999 | S. cerevisiae deletion strains, locus YDR195W, strain ref2 0.875 | S. cerevisiae deletion strains, locus YDR297W, strain sur2, hits give low values 0.962 | S. cerevisiae deletion strains, locus YDR334W, strain swr1, hits give low values 0.993 | S. cerevisiae deletion strains, locus YDR335W, strain msn5, hits give low values 0.969 | S. cerevisiae deletion strains, locus YDR388W, hits give low values 0.991 | S. cerevisiae deletion strains, locus YEL003W, strain gim4, hits give low values 0.95 | S. cerevisiae deletion strains, locus YEL037C, strain rad23, hits give low values 0.966 | S. cerevisiae deletion strains, locus YEL061C, strain CIN8 (second series), hits give low values 0.971 | S. cerevisiae deletion strains, locus YER015W, strain faa2, hits give low values 0.982 | S. cerevisiae deletion strains, locus YER016W, strain bim1, hits give low values 0.981 | S. cerevisiae deletion strains, locus YER110C, hits give low values 0.995 | S. cerevisiae deletion strains, locus YER111C, strain swi4, hits give low values 0.947 | S. cerevisiae deletion strains, locus YER155C, strain BEM2 (second series), hits give low values 0.877 | S. cerevisiae deletion strains, locus YER167W, strain BCK2, hits give low values 0.979 | S. cerevisiae deletion strains, locus YFR010W, strain ubp6, hits give low values 0.974 | S. cerevisiae deletion strains, locus YGL078C, strain dbp3, hits give low values 0.933 | S. cerevisiae deletion strains, locus YGL167C, strain pmr1, hits give low values 0.966 | S. cerevisiae deletion strains, locus YGL173C, strain kem1, hits give low values 0.941 | S. cerevisiae deletion strains, locus YGL227W, strain vid30, hits give low values 0.969 | S. cerevisiae deletion strains, locus YGL240W, strain doc1, hits give low values 0.952 | S. cerevisiae deletion strains, locus YGL248W, strain PDE1, hits give low values 0.89 | S. cerevisiae deletion strains, locus YGR135W, strain pre9, hits give low values 0.971 | S. cerevisiae deletion strains, locus YGR229C, strain SMI1, hits give low values 0.838 | S. cerevisiae deletion strains, locus YGR252W, strain gcn5, hits give low values 0.782 | S. cerevisiae deletion strains, locus YHR027C, strain rpn1, hits give low values 0.964 | S. cerevisiae deletion strains, locus YHR030C, strain SLT2, hits give low values 1.01 | S. cerevisiae deletion strains, locus YHR079C, strain IRE1 (second series), hits give low values 0.993 | S. cerevisiae deletion strains, locus YHR094C, strain hxt1, hits give low values 0.992 | S. cerevisiae deletion strains, locus YHR200W, strain rpn10, hits give low values 0.938 | S. cerevisiae deletion strains, locus YIL066C, strain RNR3, hits give low values 0.921 | S. cerevisiae deletion strains, locus YIL073C, strain SPO22, hits give low values 1.05 | S. cerevisiae deletion strains, locus YIR030C, strain dcg1, hits give low values 0.972 | S. cerevisiae deletion strains, locus YJL092W, strain hpr5, hits give low values 0.973 | S. cerevisiae deletion strains, locus YJL095W, strain BCK1, hits give low values 0.827 | S. cerevisiae deletion strains, locus YJL115W, strain asf1, hits give low values 0.953 | S. cerevisiae deletion strains, locus YJL134W, strain LCB3, hits give low values 1.02 | S. cerevisiae deletion strains, locus YJL154C, strain vps35, hits give low values 0.965 | S. cerevisiae deletion strains, locus YJL168C, strain set2, hits give low values 0.992 | S. cerevisiae deletion strains, locus YJL187C, strain SWE1 (second series), hits give low values 0.967 | S. cerevisiae deletion strains, locus YJL187C, strain SWE1, hits give low values 0.961 | S. cerevisiae deletion strains, locus YKL068W, hits give low values 1.01 | S. cerevisiae deletion strains, locus YKL085W, strain MDH1 (second series), hits give low values 0.943 | S. cerevisiae deletion strains, locus YKL085W, strain MDH1, hits give low values 0.943 | S. cerevisiae deletion strains, locus YKL160W, strain elf1, hits give low values 0.923 | S. cerevisiae deletion strains, locus YKR026C, strain gcn3, hits give low values 0.974 | S. cerevisiae deletion strains, locus YKR091W, strain srl3, hits give low values 0.975 | S. cerevisiae deletion strains, locus YLL001W, strain dnm1, hits give low values 0.908 | S. cerevisiae deletion strains, locus YLL026W, hits give low values 0.968 | S. cerevisiae deletion strains, locus YLL041C, strain sdh2, hits give low values 0.973 | S. cerevisiae deletion strains, locus YLR039C, strain RIC1, hits give low values 1.13 | S. cerevisiae deletion strains, locus YLR058C, strain SHM2, hits give low values 0.947 | S. cerevisiae deletion strains, locus YLR102C, strain apc9, hits give low values 0.978 | S. cerevisiae deletion strains, locus YLR268W, strain sec22, hits give low values 0.975 | S. cerevisiae deletion strains, locus YLR342W, strain FKS1 (second series), hits give low values 0.824 | S. cerevisiae deletion strains, locus YLR342W, strain FKS1, hits give low values 0.932 | S. cerevisiae deletion strains, locus YLR357W, strain rsc2, hits give low values 1.02 | S. cerevisiae deletion strains, locus YLR370C, strain arc18, hits give low values 0.975 | S. cerevisiae deletion strains, locus YLR384C, strain iki3, hits give low values 0.97 | S. cerevisiae deletion strains, locus YML016C, strain PPZ1, hits give low values 1.01 | S. cerevisiae deletion strains, locus YML124C, strain tub3, hits give low values 0.997 | S. cerevisiae deletion strains, locus YMR058W, strain fet3, hits give low values 0.953 | S. cerevisiae deletion strains, locus YMR078C, strain ctf18, hits give low values 0.981 | S. cerevisiae deletion strains, locus YMR125W, strain sto1, hits give low values 0.942 | S. cerevisiae deletion strains, locus YMR129W, hits give low values 0.978 | S. cerevisiae deletion strains, locus YMR223W, strain ubp8, hits give low values 0.928 | S. cerevisiae deletion strains, locus YMR231W, strain pep5, hits give low values 0.966 | S. cerevisiae deletion strains, locus YMR307W, strain GAS1, hits give low values 0.869 | S. cerevisiae deletion strains, locus YNL067W, strain RPL9B, hits give low values 0.995 | S. cerevisiae deletion strains, locus YNL209W, strain ssb2, hits give low values 0.965 | S. cerevisiae deletion strains, locus YNL248C, strain rpa49, hits give low values 0.99 | S. cerevisiae deletion strains, locus YNL250W, strain rad50, hits give low values 1.01 | S. cerevisiae deletion strains, locus YNL271C, strain bni1, hits give low values 0.947 | S. cerevisiae deletion strains, locus YNL322C, strain KRE1 (second series), hits give low values 0.973 | S. cerevisiae deletion strains, locus YNR049C, strain mso1, hits give low values 0.969 | S. cerevisiae deletion strains, locus YOL012C, strain htz1 1.44 | S. cerevisiae deletion strains, locus YOR001W, strain rrp6, hits give low values 0.943 | S. cerevisiae deletion strains, locus YOR069W, strain VPS5, hits give low values 0.989 | S. cerevisiae deletion strains, locus YOR070C, strain gyp1, hits give low values 0.935 | S. cerevisiae deletion strains, locus YOR080W, strain dia2, hits give low values 0.978 | S. cerevisiae deletion strains, locus YOR106W, strain vam3, hits give low values 0.875 | S. cerevisiae deletion strains, locus YOR136W, strain idh2, hits give low values 0.973 | S. cerevisiae deletion strains, locus YOR144C, strain elg1, hits give low values 0.944 | S. cerevisiae deletion strains, locus YOR265W, strain rbl2, hits give low values 0.937 | S. cerevisiae deletion strains, locus YOR290C, strain snf2, hits give low values 0.917 | S. cerevisiae deletion strains, locus YOR316C, strain cot1, hits give low values 0.984 | S. cerevisiae deletion strains, locus YPL106C, strain sse1, hits give low values 1.06 | S. cerevisiae deletion strains, locus YPL240C, strain hsp82, hits give low values 0.958 | S. cerevisiae deletion strains, locus YPL241C, strain CIN2, hits give low values 1 | S. cerevisiae deletion strains, locus YPR119W, strain clb2, hits give low values 0.982 | S. cerevisiae deletion strains, locus YPR141C, strain kar3, hits give low values 1.01
